# ELG1 repair inh: qHTS screen for small molecules that inhibit ELG1-dependent DNA repair in human embryonic kidney (HEK293T) cells expressing luciferase-tagged ELG1. HEK293T ELG1-luciferase reporter, luminescence, 16 h; DNA damage induced by 5-fluorouridine. Potency, µM (titrated, usually from 46.1 µM), for inactives: at the highest dose activity change, negative = inhibition, actives largely listed as inhibitors. actives 2.3% (n = 330,000). AID 504467, 2011; also: % is scaled to controls: 0 for no effect and ±100 for the full control effect; nearly all actives have a fitted effect of over 55% in size
#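 Overnight (16 hr) co-exposure of 2,000 cells/well to 5-fluorouridine and compound at 37 °C preceded detection. Luciferase was quantified via ONE-Glo luminescence; loss of signal denotes inhibition.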
# SMN2 splice up: qHTS Assay for Enhancers of SMN2 Splice Variant Expression. HEK293 SMN2-luciferase splicing reporter, luminescence, 30-36 h. Potency, µM (titrated, usually from 46.1 µM), for inactives: top-dose activity change, positive = activation, usual class: activators. actives 2.8% (n = 210,000). AID 1458, 2008; also: % of control where 0% means no effect; nearly all actives have a fitted effect of over 55% in size
#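 qHTS luciferase splicing reporter: luminescence rises when SMN2 exon 7 is included in transfected HEK293 cells. Compound exposure lasted 30-36 h at 37C, with 4.5 mM final sodium butyrate as control, followed by a ONE-Glo read.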
# Rab9 prom act: qHTS Assay for Rab9 Promoter Activators; Huh7 Rab9 promoter-luciferase reporter, luminescence, 24 h; Potency, µM (top dose mostly 9.22 µM), inactives show at the highest dose activation, negative = inhibition, most hits filed as activators; actives 2.8% (n = 320,000); also: % of control where 0% means no effect; nearly all actives have a fitted effect of over 60% in size
#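 Stable Rab9-luc Huh7, 1500 cells/well, 2 h settle; cmpd in DMSO, 24 h, 37 °C/5% CO2; luciferase reagent 10 min RT; luminescence.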
# FLuc modulator: qHTS profiling assay for firefly luciferase inhibitor/activator using purifed enzyme and Km concentrations of substrates (counterscreen for miR-21 project) | Luciferin 4-monooxygenase (Photinus pyralis), P08659 | AID 588342, 2011 | actives 6.9% (n = 360,000) | Potency, µM (doses to about 57.5 µM), for inactives: at the highest dose activity change, negative = inhibition, hits mostly inhibitors | purified FLuc, Km substrates, luminescence inhibition;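 also: plate controls were vehicle for no effect and reference inhibitor for full effect; nearly all actives have a fitted effect of over 55% in size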
# Target sequence (P08659 whole entry, looked up): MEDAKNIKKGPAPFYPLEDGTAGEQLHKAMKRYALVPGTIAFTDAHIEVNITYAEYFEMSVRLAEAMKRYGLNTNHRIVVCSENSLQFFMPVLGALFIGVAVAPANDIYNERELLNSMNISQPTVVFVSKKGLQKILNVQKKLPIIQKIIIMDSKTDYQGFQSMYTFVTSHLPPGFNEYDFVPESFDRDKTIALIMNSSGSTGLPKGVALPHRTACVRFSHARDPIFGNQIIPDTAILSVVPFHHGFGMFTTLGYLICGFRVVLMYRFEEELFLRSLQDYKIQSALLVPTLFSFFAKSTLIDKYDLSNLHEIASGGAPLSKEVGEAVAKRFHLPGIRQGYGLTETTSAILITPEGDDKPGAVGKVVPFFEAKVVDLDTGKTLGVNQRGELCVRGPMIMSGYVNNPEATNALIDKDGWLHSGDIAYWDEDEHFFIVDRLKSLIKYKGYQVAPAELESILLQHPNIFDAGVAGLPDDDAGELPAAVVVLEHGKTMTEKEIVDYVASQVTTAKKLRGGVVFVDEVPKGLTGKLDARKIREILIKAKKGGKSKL
#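 Purified P. pyralis luciferase (10nM final) with 10uM D-luciferin and 10uM ATP (Km levels) in 50mM Tris acetate pH 7.5, 10mM Mg acetate, 0.01% Tween-20, 0.05% BSA; qHTS 6-point titration, ~60 µM downward; luminescence read.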
# NPC1 promoter act: qHTS Assay for NPC1 Promoter Activators | actives 2.4% (n = 320,000) | Huh7 NPC1 promoter luciferase reporter, 24 h | Potency, µM (doses to about 9.22 µM), for inactives: at the top dose activation, actives largely listed as activators; also: % of control where 0% means no effect; nearly all actives have a fitted effect of over 60% in size
#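 Stably transfected Huh7 (NPC1 promoter→luciferase), 1500 cells/well in Opti-MEM + 10% FBS, 2 h settle, then compound 24 h at 37 °C. Luminescence after 10 min with Amplite reagent.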
# ELG1 genotoxic: qHTS screen for small molecules that induce genotoxicity in human embryonic kidney (HEK293T) cells expressing luciferase-tagged ELG1. Potency, µM (highest dose often 46 µM), for the others: at the top dose activity change, positive = activation, most hits filed as activators. actives 1.3% (n = 330,000). HEK293T ELG1-luciferase reporter, luminescence, 16 h; also: % of control where 0% means no effect; nearly all actives have a fitted effect of over 60% in size
#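 ELG1-luciferase HEK293T cells, 2,000/well; compound pinned in; 16 hr, 37 °C, 5% CO2; ONE-Glo, 30 min RT; luminescence on CCD imager.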
# The depositor's hits bear a star; ? = inconclusive; . = no result shown. Most compounds without a hit are left out; they make up all but 9.2% or so of the library. Calls follow the shape of the dose curve; as a rule, active = well fitted curve in the direction sought with a large enough effect; inconclusive = small, poorly fitted or top-dose-only effect, or another doubt; inactive = no such curve, though single readings can be large; an effect the other way counts as inactive or inconclusive. Potency is read from the fitted curve at half-maximal effect.
SMILES,ELG1 repair inh,SMN2 splice up,Rab9 prom act,FLuc modulator,NPC1 promoter act,ELG1 genotoxic
O=c1[nH]cc(I)cc1I,-4%,.,-3%,-10%,-1%,4%
O=C(COc1cccc2cccnc12)Nc1ccccc1,?,?,4µM*,21µM*,?,11%
Cc1ccc(C)c(N2CCN(CC(=O)Nc3ccc([N+](=O)[O-])cc3C(=O)Nc3ccccc3F)CC2)c1,?,-6%,-3%,3%,-4%,0%
Cc1cc(C)n2cc(-c3ccc(Cl)cc3)c(C(=O)O)c2n1,?,13µM*,2.5µM*,?,2.8µM*,16µM*
O=C(CCC(=O)N1CCN(S(=O)(=O)c2ccc3ccccc3c2)CC1)NCC(F)(F)F,10%,.,-5%,1%,1%,-1%
O=C(Nc1nccs1)C1Cc2ccccc2CN1S(=O)(=O)c1ccc(F)cc1 (stereo not given),?,11µM*,?,24µM*,?,?
Cn1c(=O)[nH]c(=O)c2c1nc(N1CCCCC1)n2CCCSc1nc2ccccc2s1,21µM*,-23%,1%,10%,-12%,-4%
CCOc1ccccc1CNC(=O)c1cccc(NC(=O)c2nsc3ccccc23)c1,.,.,.,6µM*,.,.
CCC(=O)Nc1ccc2c(c1)Cc1cc(NC(=O)CC)ccc1-2,?,.,?,2%,29%,?
CCCCc1ccc(NC(=O)COCC)cc1,?,22%,25%,19µM*,13%,21µM*
c1csc(Cc2nn3c(-c4ccncc4)nnc3s2)c1,10µM*,-5%,-5%,5%,9%,-19%
CC1CCc2c(sc3nc(CSc4ncn[nH]4)[nH]c(=O)c23)C1 (stereo not given),?,.,18%,15µM*,12%,10%
C/C=C\C(=O)Nc1cccc(C2=NOC3(C2)C[C@@H](C(N)=O)N(C(=O)c2ccccc2)C3)c1 (stereo not given in full),10%,.,-11%,4%,-2%,0%
O=C(CSc1ccccc1)Nc1ccc(-c2nc3ccccc3[nH]2)cc1,?,8.9µM*,3.2µM*,?,2.2µM*,?
COC(=O)COc1ccc2cc(-c3ccc(OC)cc3)c(=O)oc2c1,0%,.,0%,?,-3%,4%
CCOc1cc(S(=O)(=O)n2c(C)nc3ccccc32)ccc1F,-2%,-30%,-9%,-1%,1%,-14%
CCOC(=O)C1CCC(CN(Cc2cccc(Br)c2)S(=O)(=O)c2ccc(Cl)cc2)CC1 (stereo not given),.,.,.,0%,.,.
CCOc1ccc(C(=O)Nn2cnnc2)cc1,22%,-2%,1%,-4%,12%,1%
O=C(Nc1c(C(=O)Nc2cccc(F)c2)oc2ccccc12)c1ccc2c(c1)OCO2,17%,2%,21%,8.5µM*,3%,?
COc1ccc(OC)c(CNCc2c(C(=O)O)n(Cc3cccc(F)c3)c3cc(OC)ccc23)c1,.,.,.,0%,.,.
O=C(c1cc[n+]([O-])cc1)N1CCc2c([nH]c3ccccc23)C1c1ccccc1Cl (stereo not given),-13%,.,-5%,-2%,-2%,-3%
CCn1cc(Br)c(C(=O)Nc2ccc(C(=O)OC(C)C)cc2)n1,14%,-10%,?,15µM*,?,-2%
O=C(Nc1nc2ccccc2[nH]1)C1CCN(C(=O)c2ccc(F)cc2)CC1,14%,.,-1%,-14%,-4%,-2%
